Measured values published in article PMC7862700, “An all-to-all approach to the identification of sequence-specific readers for epigenetic DNA modifications on cytosine”.

Legend:
Test in all cases: DAPPL (digital affinity profiling via proximity ligation, sequencing); 10 mM Tris-HCl pH 7.5, 50 mM NaCl, 1 mM DTT, 4% glycerol, room temperature, 30 min; GST-TFs on glutathione beads, 16-mer random dsDNA library, 0.1% formaldehyde crosslink after washing; high values mean tight binding
Conditions in all cases: protein: recombinant; tags: N-terminal GST; dsDNA, one strand shown
[1] = target: T1, FLI1 (Homo sapiens, UniProt Q01543 1-452)
T1 sequence: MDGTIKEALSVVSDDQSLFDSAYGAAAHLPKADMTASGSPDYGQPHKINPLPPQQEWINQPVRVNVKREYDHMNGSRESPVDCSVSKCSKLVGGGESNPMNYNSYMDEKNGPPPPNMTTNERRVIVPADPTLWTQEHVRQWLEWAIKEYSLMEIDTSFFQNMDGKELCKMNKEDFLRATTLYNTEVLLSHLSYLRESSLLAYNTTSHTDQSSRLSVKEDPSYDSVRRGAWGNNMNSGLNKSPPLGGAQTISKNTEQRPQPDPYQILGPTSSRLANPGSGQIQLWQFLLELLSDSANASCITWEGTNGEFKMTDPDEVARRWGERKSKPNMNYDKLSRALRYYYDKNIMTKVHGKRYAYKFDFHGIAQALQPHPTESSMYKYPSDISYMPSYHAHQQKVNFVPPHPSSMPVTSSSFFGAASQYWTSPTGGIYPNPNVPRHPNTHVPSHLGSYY
How it was run: (§1)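 GST fusions of human transcription factors were expressed in yeast and captured with glutathione beads. Once given DNA barcodes and pooled alongside a tag-only sample, they were incubated for 30 min at room temperature with 200 nmole of a random double-stranded 16-mer DNA library in Tris/NaCl/DTT/glycerol buffer, then washed, crosslinked (0.1% formaldehyde), proximity-ligated, PCR-amplified and sequenced on an Illumina NextSeq500. The binding signal of each hexamer is its read frequency for a factor divided by its frequency for the tag-only sample.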

[2] = target: T2, ELK1 (Homo sapiens, UniProt P19419 1-428)
T2 sequence: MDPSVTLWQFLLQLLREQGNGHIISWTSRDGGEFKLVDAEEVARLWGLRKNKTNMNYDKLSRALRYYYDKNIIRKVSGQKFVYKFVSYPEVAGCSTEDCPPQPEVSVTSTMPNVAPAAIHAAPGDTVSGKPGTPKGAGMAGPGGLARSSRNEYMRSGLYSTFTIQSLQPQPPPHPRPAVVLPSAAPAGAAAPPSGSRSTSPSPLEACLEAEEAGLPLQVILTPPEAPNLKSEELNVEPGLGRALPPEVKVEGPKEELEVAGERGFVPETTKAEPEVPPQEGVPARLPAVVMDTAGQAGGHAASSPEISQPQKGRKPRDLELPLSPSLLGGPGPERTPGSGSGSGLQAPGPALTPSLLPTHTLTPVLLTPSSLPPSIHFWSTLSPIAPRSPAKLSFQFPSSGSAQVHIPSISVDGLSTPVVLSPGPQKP
How it was run: as §1

[3] = target: T3, GABPA (Homo sapiens, UniProt Q06546 1-454)
T3 sequence: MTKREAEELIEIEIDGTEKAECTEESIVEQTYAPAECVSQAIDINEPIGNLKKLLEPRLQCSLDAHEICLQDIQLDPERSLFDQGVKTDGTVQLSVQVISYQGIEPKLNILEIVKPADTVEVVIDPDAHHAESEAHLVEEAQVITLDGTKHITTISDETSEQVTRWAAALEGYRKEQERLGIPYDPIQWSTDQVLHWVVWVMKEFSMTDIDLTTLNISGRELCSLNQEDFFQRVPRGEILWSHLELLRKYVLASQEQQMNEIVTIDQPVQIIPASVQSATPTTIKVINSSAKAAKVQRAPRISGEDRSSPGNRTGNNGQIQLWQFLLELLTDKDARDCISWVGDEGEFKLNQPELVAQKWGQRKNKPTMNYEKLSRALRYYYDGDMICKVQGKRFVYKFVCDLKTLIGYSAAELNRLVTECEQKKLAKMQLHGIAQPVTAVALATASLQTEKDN
How it was run: as §1

[4] = target: T4, ERG (Homo sapiens, UniProt P11308 1-479)
T4 sequence: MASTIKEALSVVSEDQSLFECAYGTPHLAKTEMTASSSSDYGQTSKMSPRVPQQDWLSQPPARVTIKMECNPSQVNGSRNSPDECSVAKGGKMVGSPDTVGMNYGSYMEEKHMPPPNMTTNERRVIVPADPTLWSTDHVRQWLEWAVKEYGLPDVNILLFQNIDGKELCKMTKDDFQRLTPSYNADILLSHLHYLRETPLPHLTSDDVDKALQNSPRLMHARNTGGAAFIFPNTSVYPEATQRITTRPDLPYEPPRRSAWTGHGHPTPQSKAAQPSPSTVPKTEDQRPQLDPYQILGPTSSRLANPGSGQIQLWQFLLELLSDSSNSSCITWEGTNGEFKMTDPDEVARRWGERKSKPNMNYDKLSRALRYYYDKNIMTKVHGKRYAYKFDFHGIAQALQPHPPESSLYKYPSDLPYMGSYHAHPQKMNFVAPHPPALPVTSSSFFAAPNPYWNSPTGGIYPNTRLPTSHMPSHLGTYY
How it was run: as §1

[5] = target: ELF1 (Homo sapiens, UniProt P32519 1-619)
How it was run: as §1

[6] = target: T5, EHF (Homo sapiens, UniProt Q9NZC4 1-300)
T5 sequence: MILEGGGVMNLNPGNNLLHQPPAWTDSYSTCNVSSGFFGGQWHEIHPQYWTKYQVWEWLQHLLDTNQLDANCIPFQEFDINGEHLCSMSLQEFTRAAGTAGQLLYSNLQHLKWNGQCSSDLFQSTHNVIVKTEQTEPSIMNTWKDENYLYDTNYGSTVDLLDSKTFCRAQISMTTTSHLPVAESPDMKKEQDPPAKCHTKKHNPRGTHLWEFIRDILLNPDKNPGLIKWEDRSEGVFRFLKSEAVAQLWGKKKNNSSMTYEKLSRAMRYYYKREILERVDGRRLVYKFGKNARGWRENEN
How it was run: as §1

[7] = target: SPI1 (Homo sapiens, UniProt P17947 1-270)
How it was run: as §1

[8] = target: SPIB (Homo sapiens, UniProt Q01892 1-262)
How it was run: as §1

[9] = target: T6, ELK3 (Homo sapiens, UniProt P41970 1-407)
T6 sequence: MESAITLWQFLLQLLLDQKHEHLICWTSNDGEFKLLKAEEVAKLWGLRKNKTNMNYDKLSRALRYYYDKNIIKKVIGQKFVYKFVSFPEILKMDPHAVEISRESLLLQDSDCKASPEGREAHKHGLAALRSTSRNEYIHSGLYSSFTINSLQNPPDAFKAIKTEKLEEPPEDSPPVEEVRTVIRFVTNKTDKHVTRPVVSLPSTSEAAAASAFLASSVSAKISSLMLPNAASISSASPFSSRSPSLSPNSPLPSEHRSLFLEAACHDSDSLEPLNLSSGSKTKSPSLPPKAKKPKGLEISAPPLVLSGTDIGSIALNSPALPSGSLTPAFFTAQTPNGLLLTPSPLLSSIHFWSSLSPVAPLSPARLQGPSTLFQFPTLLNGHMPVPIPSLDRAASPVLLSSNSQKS
How it was run: as §1

Sequence of SPIB (Q01892 whole entry): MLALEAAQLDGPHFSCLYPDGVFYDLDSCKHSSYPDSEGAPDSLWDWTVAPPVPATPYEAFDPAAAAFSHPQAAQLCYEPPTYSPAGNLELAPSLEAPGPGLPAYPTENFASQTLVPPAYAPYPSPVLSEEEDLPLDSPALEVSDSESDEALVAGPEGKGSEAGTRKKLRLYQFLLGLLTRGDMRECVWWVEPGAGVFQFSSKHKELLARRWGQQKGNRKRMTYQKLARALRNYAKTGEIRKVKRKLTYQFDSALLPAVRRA
Sequence of ELF1 (P32519 whole entry): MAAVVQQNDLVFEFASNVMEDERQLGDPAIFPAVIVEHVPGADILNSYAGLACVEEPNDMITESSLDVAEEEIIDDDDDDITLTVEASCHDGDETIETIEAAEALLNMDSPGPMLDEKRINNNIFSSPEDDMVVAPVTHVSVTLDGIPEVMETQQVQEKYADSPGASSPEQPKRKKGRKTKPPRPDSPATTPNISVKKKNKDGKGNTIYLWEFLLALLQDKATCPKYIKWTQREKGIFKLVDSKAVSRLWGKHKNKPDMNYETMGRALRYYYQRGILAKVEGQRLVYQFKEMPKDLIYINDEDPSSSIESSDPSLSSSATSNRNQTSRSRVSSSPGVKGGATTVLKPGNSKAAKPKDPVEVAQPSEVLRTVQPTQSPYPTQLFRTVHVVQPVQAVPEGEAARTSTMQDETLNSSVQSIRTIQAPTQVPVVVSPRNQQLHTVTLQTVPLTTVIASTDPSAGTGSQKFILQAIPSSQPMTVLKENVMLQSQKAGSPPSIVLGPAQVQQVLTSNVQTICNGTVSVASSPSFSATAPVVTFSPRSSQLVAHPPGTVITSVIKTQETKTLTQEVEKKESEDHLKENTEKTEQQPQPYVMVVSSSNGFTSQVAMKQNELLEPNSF

Row | Sequence | binding signal [1] | binding signal [2] | binding signal [3] | binding signal [4] | binding signal [5] | binding signal [6] | binding signal [7] | binding signal [8] | binding signal [9]
1 | GGATAT | 1.61 fold enrichment (6-mer frequency, TF over GST control) | 1.65 fold enrichment (6-mer frequency, TF over GST control) | 1.45 fold enrichment (6-mer frequency, TF over GST control) | 2 fold enrichment (6-mer frequency, TF over GST control) | 1.48 fold enrichment (6-mer frequency, TF over GST control) | 1.55 fold enrichment (6-mer frequency, TF over GST control) | 1.37 fold enrichment (6-mer frequency, TF over GST control) | 1.58 fold enrichment (6-mer frequency, TF over GST control) | 1.55 fold enrichment (6-mer frequency, TF over GST control)
2 | GGTTTG | 1.18 fold enrichment (6-mer frequency, TF over GST control) | 1.15 fold enrichment (6-mer frequency, TF over GST control) | 1.24 fold enrichment (6-mer frequency, TF over GST control) | 1.13 fold enrichment (6-mer frequency, TF over GST control) | 1.19 fold enrichment (6-mer frequency, TF over GST control) | 1.22 fold enrichment (6-mer frequency, TF over GST control) | 1.06 fold enrichment (6-mer frequency, TF over GST control) | 1.01 fold enrichment (6-mer frequency, TF over GST control) | 1.2 fold enrichment (6-mer frequency, TF over GST control)
3 | AAGTGC | 1.32 fold enrichment (6-mer frequency, TF over GST control) | 1.33 fold enrichment (6-mer frequency, TF over GST control) | 1.13 fold enrichment (6-mer frequency, TF over GST control) | 1.32 fold enrichment (6-mer frequency, TF over GST control) | 1.28 fold enrichment (6-mer frequency, TF over GST control) | 1.34 fold enrichment (6-mer frequency, TF over GST control) | 1.67 fold enrichment (6-mer frequency, TF over GST control) | 1.34 fold enrichment (6-mer frequency, TF over GST control) | 1.39 fold enrichment (6-mer frequency, TF over GST control)
4 | GGGCTT | 1.31 fold enrichment (6-mer frequency, TF over GST control) | 1.18 fold enrichment (6-mer frequency, TF over GST control) | 1.15 fold enrichment (6-mer frequency, TF over GST control) | 1.21 fold enrichment (6-mer frequency, TF over GST control) | 1.19 fold enrichment (6-mer frequency, TF over GST control) | 1.24 fold enrichment (6-mer frequency, TF over GST control) | 1.1 fold enrichment (6-mer frequency, TF over GST control) | 1.2 fold enrichment (6-mer frequency, TF over GST control) | 1.41 fold enrichment (6-mer frequency, TF over GST control)
